PubChem BioAssay (NCATS)
Records with an inconclusive call do not appear. Active and inactive are the calls of the source. Calls follow the shape of the dose curve; as a rule, active = well fitted inhibition curve with a large enough effect; inconclusive = small, poorly fitted or top-dose-only effect; inactive = flat fitted curve, though single readings scatter.

Legend:
Assay in all cases: Cytotoxic Profiling of Annotated Libraries Using Quantitative High-Throughput Screening (AID 1296008); also: nearly all actives have a fitted effect of over 60% in size
Conditions in all cases: Five cell lines viability, CellTiter-Glo ATP luminescence, 48-72 h; max response: active compounds read low
CRL-7250 = normal cell line; tested on: CRL-7250
Procedure, shortened: (§1)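 Compounds were pin-transferred onto cells and incubated 48 or 72 hr at 37 degree Celsius, 95% humidity. CellTiter-Glo was added, plates sat 10 min at room temperature, then ATP-coupled luminescence was imaged as the viability read-out.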

HEK293 = tested on: HEK293
Procedure, shortened: as §1

HaCat = tested on: HaCat
Procedure, shortened: as §1

KB-3-1 = tested on: KB-3-1
Procedure, shortened: as §1

NIH3T3 = tested on: NIH3T3
Procedure, shortened: as §1
% is scaled to controls: 0 for no effect and ±100 for the full control effect; potency is read from the fitted curve at half-maximal effect.

CCc1c(-c2ccccc2)c(-c2ccccc2)nn1-c1ccccc1-c1cccc(OCC(=O)O)c1
inactive: max response (CRL-7250) -8.36% | max response (HEK293) -14.2% | max response (HaCat) -10.2% | outcome (KB-3-1) | max response (NIH3T3) 0.468%

COc1cccc(C(=O)N2CCN(C(=O)COc3cccc(C)c3)CC2)c1OC
inactive: outcome (CRL-7250) | max response (HEK293) -16.5% | max response (HaCat) -1.12% | max response (KB-3-1) -10.9% | max response (NIH3T3) -5.08%

CCC1C(=O)N(C)c2cnc(Nc3ccc(C(=O)NC4CCC(N5CCN(CC6CC6)CC5)CC4)cc3OC)nc2N1C(C)C (stereo not given)
active: Potency (CRL-7250) 4.61 µM | Potency (HEK293) 0.0058 µM | Potency (HaCat) 0.0366 µM | Potency (KB-3-1) 0.0052 µM | Potency (NIH3T3) 1.64 µM

CC(C)c1c2cc(-c3ccnc(NC4CCC(NC5CCOCC5)CC4)n3)ccc2nn1C (stereo not given)
active: Potency (CRL-7250) 0.58 µM | Potency (HEK293) 0.13 µM | Potency (HaCat) 1.64 µM | Potency (KB-3-1) 0.231 µM | Potency (NIH3T3) 1.03 µM

Cc1cc(Cl)ccc1COc1ccnn1-c1cc(C(=O)O)ccn1
inactive: max response (CRL-7250) 0.791% | max response (HEK293) -13.3% | max response (HaCat) -5.14% | outcome (KB-3-1) | max response (NIH3T3) 0.276%

Cc1cc(Nc2ncc3cc(-c4c(Cl)cccc4Cl)c(=O)n(C)c3n2)ccc1F
active: Potency (CRL-7250) 1.84 µM | Potency (HEK293) 2.31 µM | Potency (HaCat) 5.8 µM | Potency (KB-3-1) 2.59 µM | Potency (NIH3T3) 1.46 µM

CC/C=C\[C@H](O)[C@H](O)C1=C(C)C(=O)[C@]2(O1)C(=O)N[C@@](OC)(C(=O)c1ccccc1)[C@@H]2O
inactive: max response (CRL-7250) -16% | max response (HEK293) -0.3% | max response (HaCat) -9.21% | max response (KB-3-1) 7.92% | max response (NIH3T3) 1.26%

C=C[C@@H]1[C@H](O[C@@H]2O[C@H](CO)[C@@H](O)[C@H](O)[C@H]2O)OC=C(C(=O)O)[C@H]1CCOC(=O)/C=C/c1ccc(O)c(O)c1
inactive: max response (CRL-7250) 1.95% | max response (HEK293) 4.3% | max response (HaCat) -20.8% | outcome (KB-3-1) | max response (NIH3T3) 0.24%

CC(C)C(C#N)O[C@@H]1O[C@H](CO[C@@H]2O[C@@H](C)[C@H](O)[C@@H](O)[C@H]2O)[C@@H](O)[C@H](O)[C@H]1O (stereo not given in full)
inactive: max response (CRL-7250) -4.82% | max response (HEK293) 0.693% | max response (HaCat) -12% | max response (KB-3-1) -1.19% | max response (NIH3T3) -15%

C[C@@H]1C[C@@H]([C@@H](O)C(C)(C)O)O[C@H]2C[C@@]3(C)C(=C12)C[C@H](O)[C@H]1[C@@]2(C)CCC(=O)C(C)(C)C2CC[C@@]13C (stereo not given in full)
inactive: max response (CRL-7250) 0.566% | max response (HEK293) 3.48% | max response (HaCat) -11.9% | max response (KB-3-1) 5.24% | max response (NIH3T3) -0.489%

CC1(C)CC[C@]2(C(=O)O[C@@H]3O[C@H](CO)[C@@H](O)[C@H](O)[C@H]3O)CC[C@]3(C)C(=CCC4[C@@]5(C)C[C@@H](O)[C@H](O)[C@](C)(C(=O)O)C5CC[C@]43C)C2C1O (stereo not given in full)
inactive: max response (CRL-7250) 2.5% | max response (HEK293) -1.42% | max response (HaCat) 1.77% | max response (KB-3-1) -4.21% | max response (NIH3T3) -9.14%

CCCCc1ccc(C(=O)Nc2cc(-c3ccc(Cl)cc3)nn2-c2ccc(Cl)cc2)cc1
inactive: max response (CRL-7250) -0.768% | max response (HEK293) -22.4% | max response (HaCat) -3.42% | max response (KB-3-1) -4.76% | max response (NIH3T3) -1.01%

CC1C(=O)OCC2=CCN3CCC(OC(=O)C(C)(O)C1(C)O)C23 (stereo not given)
inactive: outcome (CRL-7250) | max response (HEK293) -9.35% | max response (HaCat) -22.6% | outcome (KB-3-1) | max response (NIH3T3) -32%

CC/C=C/CC1=C(CCCCC(CCC(=O)O)OC(C)=O)CCC1=O (stereo not given)
inactive: max response (CRL-7250) -18.8% | max response (HEK293) -16.2% | max response (HaCat) -33.4% | max response (KB-3-1) -6.15% | max response (NIH3T3) -0.117%

C/C=C(/COC(=O)/C(C)=C/C)C(=O)OC(CC)c1ccc(OC)c(OC)c1 (stereo not given)
inactive: max response (CRL-7250) 3.89% | max response (HEK293) 4.08% | max response (HaCat) 3.4% | max response (KB-3-1) 9.77% | max response (NIH3T3) 1.56%

CC1(C)C2CC=C(COC3OC(COC4OCC(O)(CO)C4O)C(O)C(O)C3O)C1C2 (stereo not given)
inactive: outcome (CRL-7250) | max response (HEK293) -3.04% | max response (HaCat) 3.64% | max response (KB-3-1) 4.52% | max response (NIH3T3) 3.88%

CC1(C)CC[C@]2(C(=O)O[C@@H]3O[C@H](CO)[C@@H](O)[C@H](O)[C@H]3O)CC[C@]3(C)C(=CCC4[C@@]5(C)C[C@@H](O)[C@H](O)C(C)(C)C5CC[C@]43C)C2[C@@H]1O (stereo not given in full)
inactive: max response (CRL-7250) 0.543% | max response (HEK293) 0.957% | max response (HaCat) 2.98% | outcome (KB-3-1) | max response (NIH3T3) -3.15%

Cc1c(C(=O)N2CCOc3ccc(-c4ccc(N)nc4)cc3C2)ccc(S(C)(=O)=O)c1F
active: Potency (CRL-7250) 4.61 µM | Potency (HEK293) 5.8 µM | Potency (KB-3-1) 7.31 µM | Potency (NIH3T3) 11.6 µM
inactive: max response (HaCat) 2.5%

CC1CC(O)/C=C/C(O)C(O)CC(=O)Cc2c(Cl)c(O)cc(O)c2C(=O)O1 (stereo not given)
inactive: max response (CRL-7250) 2.61% | max response (HEK293) 0.716% | max response (HaCat) -4.28% | outcome (KB-3-1) | max response (NIH3T3) -18.1%

COc1cc2c(cc1OC)-c1[nH]nc(Nc3cccc(F)c3)c1C2
active: Potency (CRL-7250) 0.461 µM | Potency (HEK293) 0.13 µM | Potency (HaCat) 0.0731 µM | Potency (KB-3-1) 0.164 µM | Potency (NIH3T3) 0.731 µM

COc1c2c(c(C)c3c1C(=O)OC3)OC1(C)CC(O)C34OC(OC)(OC3(C)C)C(O)CC4(C)C1C2 (stereo not given)
inactive: outcome (CRL-7250) | max response (HEK293) -9.65% | max response (HaCat) -21.2% | outcome (KB-3-1) | max response (NIH3T3) -1.37%

COC(C(=O)N1Cc2[nH]nc(NC(=O)c3ccc(N4CCN(C)CC4)cc3)c2C1)c1ccccc1 (stereo not given)
active: Potency (CRL-7250) 1.84 µM | Potency (HEK293) 1.64 µM | Potency (HaCat) 5.8 µM | Potency (KB-3-1) 8.2 µM | Potency (NIH3T3) 4.11 µM

CC(=O)O[C@@H]1[C@@H](CO)O[C@@](CO)(O[C@H]2O[C@H](COC(=O)/C=C/c3ccccc3)[C@@H](O)[C@H](O)[C@H]2O)[C@H]1O
inactive: max response (CRL-7250) -0.112% | max response (HEK293) 0.799% | max response (HaCat) -9.37% | outcome (KB-3-1) | max response (NIH3T3) 1.35%

O=C1NC(Cc2ccccc2)C(=O)N2CCCC12 (stereo not given)
inactive: outcome (CRL-7250) | max response (HEK293) -1.73% | max response (HaCat) 2.36% | max response (KB-3-1) 9.71% | max response (NIH3T3) -0.863%

Clc1cc2c(NC3CCCC3)nnc(-c3ccncc3)c2cc1Cl
inactive: max response (CRL-7250) -13.3% | max response (HEK293) -9.96% | max response (HaCat) -55.6% | max response (KB-3-1) 2.36% | max response (NIH3T3) -2.41%

CC1=C(C)C(=O)OC(C(C)C2CCC3C4C5OC5C5(O)CC(OC6OC(CO)C(OC7OC(C)C(O)C(O)C7O)C(O)C6O)CC(O)C5(C)C4CCC23C)C1 (stereo not given)
inactive: outcome (CRL-7250) | max response (HEK293) -0.932% | max response (HaCat) 4.81% | outcome (KB-3-1) | max response (NIH3T3) 3.69%

CCC(COC)n1nnc2c(Nc3ccc(OC)cc3C)nc(C)cc21 (stereo not given)
inactive: outcome (CRL-7250) | max response (HEK293) -7.21% | max response (HaCat) -0.414% | max response (KB-3-1) 6.85% | max response (NIH3T3) 2.01%

CC1(C)CC[C@@]2(C(=O)O[C@@H]3O[C@H](CO)[C@@H](O)[C@H](O)[C@H]3O)C(C1)C1=CCC3[C@@]4(C)CC[C@@H](O[C@@H]5O[C@H](C(=O)O)[C@@H](O[C@@H]6OC[C@@H](O)[C@H](O)[C@H]6O)[C@H](O[C@@H]6OC[C@](O)(CO)[C@H]6O)[C@H]5O)C(C)(C)C4CC[C@@]3(C)[C@]1(C)C[C@H]2O (stereo not given in full)
inactive: outcome (CRL-7250) | max response (HEK293) -3.68% | max response (HaCat) 4.43% | outcome (KB-3-1) | max response (NIH3T3) -2.09%

C#CCN(Cc1cc2c(=O)[nH]c(C)nc2cc1Br)c1ccc(C(=O)NCc2cccnc2)cc1
active: Potency (CRL-7250) 0.0517 µM | Potency (HEK293) 0.0046 µM | Potency (HaCat) 0.0411 µM | Potency (KB-3-1) 0.0052 µM | Potency (NIH3T3) 0.0092 µM

CC(C)(C)C(=O)CN1C(=O)[C@H](NC(=O)Nc2cccc(C(=O)O)c2)CN(C2CCCCC2)c2ccccc21
inactive: max response (CRL-7250) 1.1% | max response (HEK293) 1.37% | max response (HaCat) -3.07% | outcome (KB-3-1) | max response (NIH3T3) 1.3%

COC(=O)[C@@H](O)[C@H]1[C@@]2(C)CC3(O)[C@@H](C(=O)[C@H]2O)[C@]24O[C@]25CC(=O)O[C@@H](c2ccoc2)[C@]5(C)CCC4[C@]13C (stereo not given in full)
inactive: outcome (CRL-7250) | max response (HEK293) -0.209% | max response (HaCat) 4.1% | max response (KB-3-1) 7.49% | max response (NIH3T3) -5.38%

c1ccc(N2CCN(CCc3nn[nH]n3)CC2)cc1
inactive: max response (CRL-7250) 4.82% | max response (HEK293) -5.85% | max response (HaCat) -17.8% | max response (KB-3-1) 7.49% | max response (NIH3T3) 1.1%

COc1cc2ncnc(Nc3cccc(Cl)c3F)c2cc1OC(=O)N1CCN(C)C[C@H]1C
inactive: max response (CRL-7250) -58.2% | max response (HEK293) -115% | max response (HaCat) -86.6% | outcome (KB-3-1) | max response (NIH3T3) -86.1%

CN(C)C1CCN(C(=O)c2ccc(NC(=O)Nc3ccc(-c4nc(N5CCOCC5)nc(N5CCOCC5)n4)cc3)cc2)CC1
active: Potency (CRL-7250) 0.0164 µM | Potency (HEK293) 0.0517 µM | Potency (HaCat) 0.116 µM | Potency (KB-3-1) 0.058 µM | Potency (NIH3T3) 0.13 µM

Cc1ccc(S(=O)(=O)c2ccc([N+](=O)[O-])o2)cc1
active: Potency (CRL-7250) 5.8 µM | Potency (HEK293) 1.03 µM | Potency (HaCat) 6.51 µM | Potency (KB-3-1) 23.1 µM | Potency (NIH3T3) 5.17 µM

CC1=CC(=O)CC(C)(C)[C@@]1(O)CC[C@@H](C)O[C@@H]1O[C@H](CO)[C@@H](O)[C@H](O)[C@H]1O
inactive: max response (CRL-7250) 0.369% | max response (HEK293) -2.25% | max response (HaCat) -28.9% | max response (KB-3-1) 1.23% | max response (NIH3T3) 0.984%

CC1(C)CC2=C3C=CC4C5(C)CCC(O)C(C)(C)C5CCC4(C)C3(C)CCC2(C)C(O)C1 (stereo not given)
inactive: max response (CRL-7250) -3.63% | max response (HEK293) -1.33% | max response (HaCat) -3.58% | max response (KB-3-1) -4.92% | max response (NIH3T3) -2.26%

CC1=CC(=O)C(=C(C)C)CC2C1CCC2(C)O (stereo not given)
inactive: max response (CRL-7250) -11.2% | max response (HEK293) 4.65% | max response (HaCat) -1.27% | max response (KB-3-1) 8.27% | max response (NIH3T3) -2.64%
